This note sets out measurements from PubChem BioAssay (NCATS).

A short description of assay [1]: Cell Viability - SK-N-SH (AID 435; calls by dose curve;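 also: potency is read from the fitted curve at half-maximal effect; compound exposure lasted 40 h at 37 °C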). The note with it: SK-N-SH neuroblastoma cell viability qHTS. In a few lines: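 SK-N-SH neuroblastoma cells (1500/well) treated 40 h at 37 °C in complete medium; viability read as cellular ATP by CellTiter-Glo luminescence. Normalized to DMSO and 100 uM tamoxifen; AC50 from Hill fits of qHTS concentration-response.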
(In general: qHTS replaces the single test concentration by a dilution series.)

The nature of assay [2]: Cell Viability - N2a (AID 540).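 Also: plate controls were DMSO alone for no effect and tamoxifen control for full effect; nearly all actives have a fitted effect of over 45% in size.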 The settings on record: N2a mouse neuroblastoma cell viability; activity change, negative = cytotoxicity: at 92.2 µM (top of the series). The method, boiled down: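 N2a mouse neuroblastoma, 1500 cells/well, 5 hr settle; compound 40 hr, 37 °C; CellTiter-Glo 20 min RT; luminescence; Hill-fit AC50.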
A short description of assay [3]: Cell Viability - Renal Proximal Tubule (AID 545). Also: nearly all actives have a fitted effect of over 40% in size. The settings on record: renal proximal tubule cells viability; series mostly up to 91.7 µM. In a few lines: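 Rat renal proximal tubule primary cells, 1000/well, exposed to compounds for 40 hr at 37 °C in complete medium; cellular ATP read by CellTiter-Glo luminescence. AC50 from concentration-response fitted with standard Hill equation.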

Assay [4] can be described thus: Cellular Toxicity (caspase-3) Jurkat (AID 655).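 Also: cells exposed to compound for 16 h at 37 °C before reading.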 The note with it: Jurkat caspase-3 activation, luminescence; caspase-3 activation: at 92.2 µM (top of the series), DMSO = 0%, tamoxifen = 100%. In a few lines:
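Jurkat cells (5000/well) in complete medium exposed 16 h at 37 C; caspase-3/7 activity read by Caspase-Glo luminescence after 20 min at room temperature. Normalized to DMSO and 100 uM tamoxifen; AC50 from Hill fits.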

Assay [5] deals with Cytochrome P450 3A4 (Homo sapiens) (UniProt P08684). Nature of the assay: qHTS Assay for Inhibitors and Substrates of Cytochrome P450 3A4 (AID 884). Also: % is scaled to controls: 0 for no effect and ±100 for the full control effect; nearly all actives have a fitted effect of over 50% in size. The settings on record: recombinant CYP3A4, Luciferin-PPXE luminescence; series mostly up to 57.1 µM. The method, boiled down: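 Luminescent readout of luciferin produced by CYP3A4 (20 nM) dealkylation of Luciferin-PPXE, 25 uM (its KM). NADPH-driven reaction ran 60 min at RT after 10 min compound preincubation; data scaled to 57 uM ketoconazole as 100% inhibition.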
Chain of Cytochrome P450 3A4 (Homo sapiens) (P08684 whole entry, looked up): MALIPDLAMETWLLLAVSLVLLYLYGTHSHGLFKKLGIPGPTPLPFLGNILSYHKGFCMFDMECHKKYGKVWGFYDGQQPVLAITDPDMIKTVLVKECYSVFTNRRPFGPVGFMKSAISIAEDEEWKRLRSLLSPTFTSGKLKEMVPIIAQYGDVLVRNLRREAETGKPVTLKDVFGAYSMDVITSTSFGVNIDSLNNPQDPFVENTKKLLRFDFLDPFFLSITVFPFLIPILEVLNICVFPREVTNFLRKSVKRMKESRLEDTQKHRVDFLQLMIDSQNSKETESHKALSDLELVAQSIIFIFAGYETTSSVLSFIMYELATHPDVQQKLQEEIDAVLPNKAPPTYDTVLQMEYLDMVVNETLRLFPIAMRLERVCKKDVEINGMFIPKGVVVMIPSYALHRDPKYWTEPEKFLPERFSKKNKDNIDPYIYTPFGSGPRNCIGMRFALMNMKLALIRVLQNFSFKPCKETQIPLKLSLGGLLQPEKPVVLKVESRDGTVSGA

Assay [6] in a line: Cell Viability - LYMP2-001 (AID 921).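 Also: 0% = DMSO only and full inhibition = tetraoctylammonium bromide control wells; nearly all actives have a fitted effect of over 70% in size.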 The settings on record: LYMP2-001 lymphoblastoid cell viability; series mostly up to 92.2 µM. In a few lines:
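Human lymphoblastoid LYMP2-001 cells, 2500 per well, in complete medium, treated 24 h at 37 C. Viability from cellular ATP by CellTiter-Glo luminescence; AC50 from Hill-equation fits of qHTS concentration-response.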

The nature of assay [7]: MultiTox-Fluor Cytotoxicity Assay - LYMP1-002 - Dead Cells (AID 960).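 Also: 0% = DMSO and 100% = tetraoctylammonium bromide; nearly all actives have a fitted effect of over 60% in size.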 The settings on record: LYMP1-002 lymphoblastoid cells, dead-cell protease fluorescence; series mostly up to 46.1 µM. The method, boiled down: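 Readout: fluorescence at 485/520 from cell-impermeant bis-AAF-R110 cleaved by proteases leaking from damaged cells. LYMP1-002 lymphoblastoid line, 16 hr compound treatment at 37 C, concentration-response in qHTS format; Hill-equation AC50 values.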

A short description of assay [8]: Cell Viability - LYMP2-005 (AID 967).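 Also: plate controls were DMSO only for no effect and 92 µM tetraoctylammonium bromide control for full effect.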 The note with it: LYMP2-005 lymphoblastoid cell viability; series mostly up to 92.2 µM. The method, boiled down: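 Human lymphoblastoid LYMP2-005 cells, 2,500 per well in complete medium, rested 5 h at 37C then compound-treated 24 h at 37C. Intracellular ATP read by CellTiter-Glo luminescence after 30 min at room temperature; AC50 from Hill-equation fits of concentration-response data.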

A short description of assay [9]: Cell Viability - LYMP2-015 (AID 971). Also: nearly all actives have a fitted effect of over 55% in size. Also: potency is read from the fitted curve at half-maximal effect. The note with it: LYMP2-015 lymphoblastoid cell viability; series mostly up to 92.2 µM. The method, boiled down: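 qHTS cytotoxicity: 2500 cells/well, 5 hr 37 C, compound 24 hr 37 C, CellTiter-Glo 30 min RT, luminescence. Loss of ATP = toxicity; AC50 via standard Hill fit.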
Assay [10] in a line: Cell Viability - LYMP2-002 (AID 977).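 Also: compound exposure lasted 24 h at 37 °C.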 Also: potency is read from the fitted curve at half-maximal effect. The settings on record: LYMP2-002 lymphoblastoid cell viability, qHTS; series mostly up to 92.2 µM. In a few lines:
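Human lymphoblastoid cells (2500/well) in complete medium were preincubated 5 hr at 37 C, then exposed to compounds for 24 hr at 37 C. Intracellular ATP was read by CellTiter-Glo luminescence; AC50 came from Hill-equation concentration-response fits.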

The nature of assay [11]: Cell Viability - LYMP2-010 (AID 981). Also: nearly all actives have a fitted effect of over 55% in size. Also: potency is read from the fitted curve at half-maximal effect. The note with it: LYMP2-010 lymphoblastoid cell viability, qHTS; series mostly up to 92.2 µM. In a few lines: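 qHTS cytotoxicity, 1536-well: 2500 cells/well, 5 hr settle, 24 hr compound at 37 C, CellTiter-Glo 30 min RT, luminescence read. Decrease in ATP = toxicity; AC50 via standard Hill equation. Positive control tetraoctylammonium bromide.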

A short description of assay [12]: Cell Viability - LYMP2-020 (AID 986). Also: nearly all actives have a fitted effect of over 55% in size. Also: potency is read from the fitted curve at half-maximal effect. The settings on record: series mostly up to 92.2 µM. In a few lines: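 qHTS, 2500 cells/well; 5 hr then 24 hr compound exposure, 37 C; CellTiter-Glo luminescence after 30 min RT; ATP decrease taken as cytotoxicity; AC50 via Hill equation; tetraoctylammonium bromide positive control.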
The nature of assay [13]: Cell Viability - LYMP2-022 (AID 987). Also: nearly all actives have a fitted effect of over 55% in size. Also: potency is read from the fitted curve at half-maximal effect. The settings on record: LYMP2-022 lymphoblastoid cell viability; series mostly up to 92.2 µM. The method, boiled down: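 Luminescent ATP read-out (CellTiter-Glo, 30 min, RT) after 24 hr, 37 C compound exposure of 2500 human lymphoblastoid cells/well in complete medium. Cytotoxicity taken as concentration-dependent ATP loss; AC50 from standard Hill equation.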

Assay [14] in a line: qHTS assay for small molecule agonists of retinoid X receptor alpha signaling (AID 588544). The note with it: HEK293T RXRa-UAS-bla, beta-lactamase reporter, 18 h; 530 nm emission.
The target of assay [15] is Thyroid hormone receptor beta (Homo sapiens) (UniProt P10828). Nature of the assay: qHTS assay for small molecule agonists of thyroid hormone receptor beta signaling (AID 588545; calls by dose curve;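 also: 0% = DMSO only and 100% = 10 nM T3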). The note with it: TR-UAS-bla GripTite HEK 293, beta-lactamase ratio, agonist mode, 18 h; series mostly up to 76.7 µM. In a few lines:
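TR-UAS-bla-GripTite HEK 293 cells in medium with 2% charcoal/dextran FBS, 0.1 mM NEAA and 1 mM sodium pyruvate were treated with titrated compounds for 18 hrs at 37 C. Beta-lactamase reporter was read with CCF4 dye (ex 405, em 460/530 nm); EC50 from Hill fits.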

Assay [16] can be described thus: qHTS assay for small molecule antagonists of retinoid X receptor alpha signaling (AID 588546; active = well fitted inhibition curve with a large enough effect in the signal ratio, with a control signal flat, not every such curve was filed as active; the % refers to the signal ratio;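 also: cells stimulated with 9-cis-retinoic acid as agonist; % is scaled to controls: 0 for no effect and ±100 for the full control effect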). The note with it: HEK293T RXRa-UAS-bla, beta-lactamase ratio, antagonist mode; measured here: W530 green channel, cytotoxicity proxy. In a few lines:
(§1)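 Beta-lactamase reporter inhibition, read as CCF4 fluorescence ratio (ex 405, em 460/530 nm) after 2 h at RT. HEK293T UAS-bla cells, 2500/well, were stimulated with 9-cis-RA at 500 or 100 nM final alongside test compound for 18 h at 37 C.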

In assay [17] the target is Retinoic acid receptor RXR-alpha (Homo sapiens) (UniProt P19793). The description is as above. The settings on record: HEK293T RXRa-UAS-bla, beta-lactamase ratio, antagonist mode. In a few lines:
as §1

Assay [18] deals with Tumor necrosis factor (Homo sapiens) (UniProt P01375). Briefly: qHTS assay to identify small molecules that stimulate Tumor Necrosis Factor-alpha (TNF-alpha) secretion (AID 651757; active = well fitted curve in the direction sought with a large enough effect in the signal ratio; the % refers to the signal ratio; also: 0% is about no effect). The settings on record: Human cells, HTRF 665/615 ratio; series mostly up to 92.2 µM. The method, boiled down: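 THP-1 cells, 3000/well; compound 17 hrs, 37 C; add cryptate/XL665 anti-TNF-alpha antibody pair; 3 hr RT; TR-FRET (HTRF) read of secreted TNF-alpha. Quantitative HTS format.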
Chain of Tumor necrosis factor (Homo sapiens) (P01375 whole entry, looked up): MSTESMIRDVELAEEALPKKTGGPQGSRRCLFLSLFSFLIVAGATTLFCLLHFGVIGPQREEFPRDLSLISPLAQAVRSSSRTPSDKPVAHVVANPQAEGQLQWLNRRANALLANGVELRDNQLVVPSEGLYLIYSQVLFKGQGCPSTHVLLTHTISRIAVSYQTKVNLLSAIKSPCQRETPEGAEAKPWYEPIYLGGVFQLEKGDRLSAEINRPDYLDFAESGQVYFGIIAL

Assay [19] in a line: Cellular Toxicity (caspase-3) MRC-5 (AID 659). The settings on record: MRC-5 cells, luminescence, normalized: DMSO 0%, 10 µM staurosporine 100%; series mostly up to 91.7 µM. In a few lines: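 Luminescent Caspase-Glo 3/7 read-out (1 h, room temperature) after a 16 h, 37 °C compound exposure of MRC-5 lung fibroblasts at 1500 cells/well. Concentration-response AC50 from Hill equation; 0% DMSO, 100% 10 uM staurosporine.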

Assay [20] addresses Thyroid hormone receptor beta (Homo sapiens) (UniProt P10828). Briefly: qHTS assay for small molecule antagonists of thyroid hormone receptor beta signaling (AID 588547; active = well fitted inhibition curve with a large enough effect in the signal ratio, with a control signal flat, not every such curve was filed as active; the % refers to the signal ratio;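 also: cells stimulated with 0.4 nM T3 agonist during compound exposure; % is scaled to controls: 0 for no effect and ±100 for the full control effect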). The settings on record: TR-UAS-bla HEK293, beta-lactamase ratio, antagonist mode, 18 h. The method, boiled down:
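Inhibition of T3-driven (0.4nM final) beta-lactamase reporter activity was measured over 0.59 nM to 92 uM compound after 18 h at 37 C. The cells were GripTite HEK293 TR-UAS-bla in charcoal/dextran-stripped serum, with CCF4 ratio read-out and IC50 from Hill fits.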

The structures appear in SMILES notation. Several values for one entry are separate records, joined by “and”; a condition that tells them apart may be missing. Identical values can stand only once. Records with an inconclusive call do not appear. Activity calls are given as the source filed them. Unless noted, calls follow the shape of the dose curve; as a rule, active = well fitted curve in the direction sought with a large enough effect; inconclusive = small, poorly fitted or top-dose-only effect, or another doubt; inactive = no such curve, though single readings can be large; an effect the other way counts as inactive or inconclusive.

Chain of Thyroid hormone receptor beta (Homo sapiens) (P10828 whole entry, looked up): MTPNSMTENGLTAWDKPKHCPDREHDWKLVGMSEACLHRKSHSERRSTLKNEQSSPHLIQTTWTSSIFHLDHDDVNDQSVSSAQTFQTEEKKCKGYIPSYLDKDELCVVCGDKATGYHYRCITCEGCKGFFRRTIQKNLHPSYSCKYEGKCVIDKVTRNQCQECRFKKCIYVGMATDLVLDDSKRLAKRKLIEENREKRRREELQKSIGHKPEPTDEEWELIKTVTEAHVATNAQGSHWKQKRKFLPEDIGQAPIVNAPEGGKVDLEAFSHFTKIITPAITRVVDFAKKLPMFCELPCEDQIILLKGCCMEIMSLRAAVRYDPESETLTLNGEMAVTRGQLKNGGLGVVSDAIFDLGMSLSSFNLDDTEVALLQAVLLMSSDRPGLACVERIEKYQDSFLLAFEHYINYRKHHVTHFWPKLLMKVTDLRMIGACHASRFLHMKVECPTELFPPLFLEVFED
Chain of Retinoic acid receptor RXR-alpha (Homo sapiens) (P19793 whole entry, looked up): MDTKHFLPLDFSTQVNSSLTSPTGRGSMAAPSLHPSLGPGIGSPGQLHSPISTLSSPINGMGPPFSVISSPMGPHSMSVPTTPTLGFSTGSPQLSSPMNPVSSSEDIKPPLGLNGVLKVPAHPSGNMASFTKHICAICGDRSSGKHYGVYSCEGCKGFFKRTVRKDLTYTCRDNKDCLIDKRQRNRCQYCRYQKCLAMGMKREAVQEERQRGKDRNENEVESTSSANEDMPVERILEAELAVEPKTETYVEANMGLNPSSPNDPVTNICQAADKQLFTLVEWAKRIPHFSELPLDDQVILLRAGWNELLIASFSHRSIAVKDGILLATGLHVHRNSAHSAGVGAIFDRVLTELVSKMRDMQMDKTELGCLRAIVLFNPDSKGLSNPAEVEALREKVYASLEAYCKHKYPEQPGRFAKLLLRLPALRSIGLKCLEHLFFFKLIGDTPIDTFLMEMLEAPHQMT

Take `CC(C)Br`: in assay [1], the Potency is > 92 µM (inactive). Moreover, the Potency entry in assay [2], in [5], in [6], in [7], in assay [8] and in [9] was “inactive” in each case. Moreover, the Potency entry in [10], in assay [11], in assay [12], in assay [13] and in assay [15] was “inactive” in each case. Further, the compound was classed as inactive in assay [3] and in assay [18]. Moreover, in assay [4], the caspase-3 activation is 0.12% (inactive). Also, the max response is -8.42% in assay [14], 4.33% in assay [16] and -3.19% (inactive) in [17].

`N#CC(Cl)(Cl)Cl`: the Potency in assay [1] was > 92 µM (inactive). In addition, the Potency result in [2], in [5], in assay [6], in assay [8], in [9] and in assay [10] was “inactive” throughout. The Potency entry in assay [11], in [12], in assay [13] and in assay [15] was “inactive” throughout. Also, the compound was classed as inactive in assay [3], in [19] and in assay [18]. Also, the results for the max response in [14], in assay [16] and in [17] were -10.8%, -17.2% and 11.1% (inactive), respectively.

`O=[N+]([O-])c1c(Cl)c(Cl)c(Cl)c(Cl)c1Cl`: in assay [1], the Potency is > 92 µM (inactive). The Potency result in assay [2], in assay [5], in assay [6], in assay [8], in assay [9] and in [10] was “inactive” in each case. Besides, the Potency result in assay [11], in assay [12], in assay [13] and in [15] was “inactive” throughout. Further, the outcome in assay [3], in [19] and in [18] was inactive. For the same compound, the caspase-3 activation in assay [4] was 0.645% (inactive). The max response was -0.246% and 22.3% in [14]; -1.28% in assay [16]; -5.68% (inactive) in assay [17]. Moreover, the activity change % (negative = inhibition) in assay [20] is 14.8% (inactive).

With `Nc1ccc(Oc2ccc(N)cc2)cc1`, the Potency in assay [1] is > 92 µM (inactive). The Potency entry in assay [2], in [6], in [7], in assay [8], in assay [9] and in assay [10] was “inactive” in each case. Moreover, the Potency result in [11], in assay [12] and in [13] was “inactive” throughout. Besides, the compound was classed as inactive in assay [3] and in [19]. For the same compound, the caspase-3 activation in assay [4] was 3.63% (inactive). Also, the max response in assay [14] was 6.59% and -0.644%; in assay [16], -3.97% and -1.47%; in [17], 4.6% (inactive) and -3% (inactive).

For `C=CCCC#N`, the Potency in [1] is > 92 µM (inactive). In addition, the Potency result in [2], in assay [5], in [6], in [7], in assay [9] and in assay [10] was “inactive” in each case. The Potency result in assay [11], in assay [12], in assay [13] and in assay [15] was “inactive” throughout. Further, the result in [3], in assay [19] and in assay [18] was inactive. Besides, in assay [4], the caspase-3 activation was -1.73% (inactive). In addition, the max response in assay [14] was -8.63%; in assay [16] it was -6.48%; in assay [17], 17.4% (inactive). In addition, the activity change % (negative = inhibition) in assay [20] was 9.59% (inactive).

On to `O=[N+]([O-])/C=C/c1ccccc1`, for which the call in [19] and in [18] was inactive. In addition, the Potency result in [5], in assay [7], in [8] and in assay [15] was “inactive” in each case. The Potency is 39.8 µM (active) in assay [9]; 39.8 µM (active) in [10]; 50.1 µM (active) in assay [11]; 50.1 µM (active) in assay [12]; 39.8 µM (active) in assay [13]. For the same compound, the figures for the max response in [14], in assay [16] and in [17] were -4.59%, -11.2% and -0.636% (inactive), respectively. Further, in assay [20], the activity change % (negative = inhibition) was -15.9% (inactive).

For `CCCCC#N`, the Potency in assay [1] is > 92 µM (inactive). The Potency result in [2], in [5], in assay [6], in assay [7], in [8] and in assay [9] was “inactive” in each case. Also, the Potency result in assay [10], in assay [11], in [12] and in [13] was “inactive” each time. In addition, the outcome in [3], in assay [19] and in assay [18] was inactive. For the same compound, the caspase-3 activation in [4] was 0.125% (inactive). The figures for the max response in [14], in assay [16] and in assay [17] were 2.48%, -4.26% and 11.5% (inactive), respectively. For the same compound, the activity change % (negative = inhibition) in [20] is -12.9% (inactive).
